For assay [1], the target named is Cytochrome P450 3A4 (Homo sapiens) (UniProt P08684). Briefly: qHTS Assay for Inhibitors and Substrates of Cytochrome P450 3A4 (AID 884). Further: nearly all actives have a fitted effect of over 50% in size. Further: potency means the concentration at half of the fitted maximal effect. Put shortly:
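Luminescent readout of luciferin produced by CYP3A4 (20 nM) dealkylation of Luciferin-PPXE, 25 uM (its KM). NADPH-driven reaction ran 60 min at RT after 10 min compound preincubation; data scaled to 57 uM ketoconazole as 100% inhibition.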

Assay [2] concerns Zika virus NS2B-NS3 protease. Briefly: Primary screen GU AMC qHTS for Zika virus inhibitors (AID 1347154). Further: nearly all actives have a fitted effect of over 70% in size. Put shortly:
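Unlinked Zika NS2B hydrophilic domain/NS3 protease domain noncovalent complex (25 nM final) in 10 mM Tris-HCl pH 8.0, 0.01% Tween 20, with AMC peptide substrate. Fluorescence (ex 340, em 450 nm) change over 15 min, room temperature; percent inhibition fitted to 4-parameter Hill equation.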

A short description of assay [3]: Primary qHTS for small molecule stabilizers of the endoplasmic reticulum resident proteome: Secreted ER Calcium Modulated Protein (SERCaMP) assay (AID 1508630). The procedure, abridged:
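The SH-SY5Y reporter protocol was run at 3 concentrations up to 38.3 uM (primary) or 11 concentrations (follow-up): 16 h compound, 100 nM thapsigargin for 4 h, then extracellular luciferase luminescence.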

In assay [4] the target is Glucocorticoid receptor (Homo sapiens) (UniProt P04150). Briefly: GR-GFP Redistribution (AID 450;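 active means compounds whose dose series gives a full or clear partial fitted curve of increased nuclear translocation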; further: potency means the concentration at half of the fitted maximal effect). Conditions: U2OS GR-GFP nuclear translocation, laser cytometry, 2 h.
Chain of Glucocorticoid receptor (Homo sapiens) (P04150 whole entry, looked up, the tested form may be a part): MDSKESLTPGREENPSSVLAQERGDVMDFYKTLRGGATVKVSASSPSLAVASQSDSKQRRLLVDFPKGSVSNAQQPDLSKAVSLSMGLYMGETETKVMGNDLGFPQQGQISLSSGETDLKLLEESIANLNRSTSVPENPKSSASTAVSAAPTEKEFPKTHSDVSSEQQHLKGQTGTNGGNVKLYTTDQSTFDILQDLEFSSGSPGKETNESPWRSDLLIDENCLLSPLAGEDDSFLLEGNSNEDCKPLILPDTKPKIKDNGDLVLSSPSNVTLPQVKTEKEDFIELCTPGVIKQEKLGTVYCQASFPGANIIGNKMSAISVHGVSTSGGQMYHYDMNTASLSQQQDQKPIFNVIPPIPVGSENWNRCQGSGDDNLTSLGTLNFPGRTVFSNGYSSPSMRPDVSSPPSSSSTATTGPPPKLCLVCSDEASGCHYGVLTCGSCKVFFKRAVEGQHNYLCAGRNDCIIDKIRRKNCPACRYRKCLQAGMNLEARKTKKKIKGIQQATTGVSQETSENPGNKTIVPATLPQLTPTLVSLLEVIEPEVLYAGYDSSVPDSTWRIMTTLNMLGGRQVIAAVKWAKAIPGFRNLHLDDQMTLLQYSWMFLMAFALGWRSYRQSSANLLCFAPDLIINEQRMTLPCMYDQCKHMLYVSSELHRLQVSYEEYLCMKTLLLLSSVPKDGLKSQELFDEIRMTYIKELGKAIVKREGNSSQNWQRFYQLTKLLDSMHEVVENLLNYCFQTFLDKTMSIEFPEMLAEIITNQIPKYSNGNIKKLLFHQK
For assay [5] the target is unchanged. In words: GR-EFC Redistribution (AID 451; calls by dose curve; further: potency means the concentration at half of the fitted maximal effect). Conditions: CHO-K1 GR-EFC translocation, beta-gal luminescence, 2 h. The procedure, abridged: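 CHO-K1 cells stably expressing nuclear-localized β-gal enzyme acceptor and GR fused C-terminally to the enzyme donor fragment; ligand-driven nuclear translocation restores β-gal by complementation. Compounds titrated up to 46 uM final, 2 h at 37 °C; luminescence read.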

Assay [6] has as its target DNA dC->dU-editing enzyme APOBEC-3G (Homo sapiens) (UniProt Q9HC16). In words: qHTS for inhibitors of Vif-A3G interactions: Validation (AID 588379). Put shortly:
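Yellow fluorescence (Ex 488, Em 500-530) of Vif-coexpressing HeLa A3G-eYFP cells, scanned by Acumen cytometer, reports blocked A3G degradation. Cells plated at 700/well overnight at 37 deg C before compound addition, then a further overnight compound incubation at 37 deg C.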

In assay [7] the target is Cytochrome P450 3A4 (Homo sapiens) (UniProt P08684). In words: qHTS Assay for Activators of Cytochrome P450 3A4 (AID 885). Further: nearly all actives have a fitted effect of over 65% in size. Put shortly:
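Human CYP3A4 dealkylates Luciferin-PPXE to luciferin, which luciferase detection converts to light. Substrate was at its KM (25uM), buffer 200mM KPO4, reaction 60 min at RT.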

Assay [8] deals with Mitogen-activated protein kinase 10 (Mus musculus) (UniProt Q61831). Briefly: JNK3 AlphaScreen Assay (AID 530; active means well fitted curve in either direction with a large enough effect, not every such curve was filed as active;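 further: kinase came from lysate of stimulated human HepG2 cells; signal reports phosphorylation of biotinylated GST-cJun 1-79 at Ser73 with 10 µM ATP; series mostly up to about 57 µM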). The procedure, abridged: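 Phosphorylation of biotinylated GST-cJun(1-79) at Ser73 is measured by AlphaScreen proximity luminescence. Enzyme is JNK3 in HepG2 lysates activated with interleukin-1beta and tumor necrosis factor alpha; ATP is 10 uM final.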
The target of assay [9] is 3',5'-cyclic-AMP phosphodiesterase 4B (Homo sapiens) (UniProt Q07343). In words: qHTS Assay for Inhibitors of PDE-IV (AID 607; active means well fitted activation curve with a large enough effect in the main read-out, with a control signal flat, not every such curve was filed as active). Put shortly: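 HEK293 ACTOne cells with CNG channel (1000/well), endogenous PDE4; membrane potential dye, compounds up to 22.9 uM final. Fluorescence Ex 535/Em 590; RO 20-1724 (100 uM final) as reference.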
Chain of 3',5'-cyclic-AMP phosphodiesterase 4B (Homo sapiens) (Q07343 whole entry, looked up): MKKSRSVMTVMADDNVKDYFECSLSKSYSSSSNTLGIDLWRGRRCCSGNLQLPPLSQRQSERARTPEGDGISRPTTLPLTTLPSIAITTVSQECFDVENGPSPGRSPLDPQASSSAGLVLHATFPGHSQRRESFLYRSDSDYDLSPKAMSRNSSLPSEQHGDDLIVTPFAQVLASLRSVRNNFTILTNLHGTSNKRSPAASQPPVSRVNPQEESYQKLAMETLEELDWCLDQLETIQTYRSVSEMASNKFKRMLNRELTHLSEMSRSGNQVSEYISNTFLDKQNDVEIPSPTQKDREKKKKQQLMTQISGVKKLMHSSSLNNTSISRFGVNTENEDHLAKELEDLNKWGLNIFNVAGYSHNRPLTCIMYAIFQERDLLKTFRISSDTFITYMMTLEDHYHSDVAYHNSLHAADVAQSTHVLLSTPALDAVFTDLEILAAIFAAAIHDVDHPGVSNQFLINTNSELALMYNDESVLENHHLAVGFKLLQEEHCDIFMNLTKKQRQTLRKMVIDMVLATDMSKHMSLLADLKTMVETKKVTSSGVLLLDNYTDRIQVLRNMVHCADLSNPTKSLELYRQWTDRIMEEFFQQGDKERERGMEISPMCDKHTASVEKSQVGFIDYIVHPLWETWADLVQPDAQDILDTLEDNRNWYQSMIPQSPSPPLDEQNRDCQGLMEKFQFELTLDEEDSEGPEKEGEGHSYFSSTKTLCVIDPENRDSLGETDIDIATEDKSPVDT
Assay [10] addresses Guanine nucleotide-binding protein G(i) subunit alpha-1 (Homo sapiens) (UniProt P63096). In words: qHTS Assay for Inhibitors of RGS12 GoLoco Motif Activity (Green Fluorophore) (AID 879).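 Further: negative values mean loss of peptide binding seen as reduced polarization.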 Put shortly:
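A drop in FITC polarization marked displacement of the FITC-tagged RGS12 GoLoco peptide (10 nM) from Gαi1 (50 nM). Compounds were incubated 10 min at room temperature in Tris pH 7.5 buffer containing 150 mM NaCl, 0.1 mM GDP and 0.05% NP40; unlabeled peptide titration served as control.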

For assay [11], the target named is Muscarinic acetylcholine receptor M1 (Rattus norvegicus) (UniProt P08482). In words: qHTS Assay for Antagonists of Acetylcholine Muscarinic M1 Receptor: Kinetic Measurement of Intracellular Calcium Response (AID 943). Further: potency means the concentration at half of the fitted maximal effect; nearly all actives have a fitted effect of over 75% in size. The procedure, abridged:
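Antagonism measured as reduction of carbachol-evoked (EC80, 100 nM final) calcium flux in rat M1-CHO cells after 10 min compound exposure. Fluo-4 signal read kinetically; ratio of maximal to basal fluorescence.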

In assay [12] the target is Pyruvate kinase (Leishmania mexicana) (UniProt Q27686). Briefly: qHTS Validation Assay for Inhibitors of Leishmania Mexicana Pyruvate Kinase (AID 945). The procedure, abridged:
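Purified LmPYK (E451W mutant, 0.2 nM) was incubated 1 h at room temperature with 0.5 mM PEP and 0.1 mM ADP in 50 mM imidazole pH 7.2, 50 mM KCl, 7 mM MgCl2; ATP formed was read by PKLight luminescence, normalized to DMSO wells.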

Assay [13] has as its target Alpha-galactosidase A (Homo sapiens) (UniProt P06280). In words: Counterscreen for Glucocerebrosidase Inhibitors: qHTS Assay for Human alpha-Galactosidase at pH 4.5 (AID 992). Put shortly: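 Steps: enzyme (2 nM final), then compound across 0.7 nM to 77 uM, then 80 uM fluorogenic galactopyranoside substrate; incubate 20 min at room temperature; quench at pH 10; measure fluorescence at 365/440 nm.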

Assay [14] concerns the target alpha-glucosidase (Oryza sativa, rice) (UniProt Q653V4). Briefly: Counterscreen for Glucocerebrosidase Inhibitors: qHTS Assay for Rice alpha-Glucosidase at pH 5.0 (AID 997). Put shortly:
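Endpoint fluorogenic assay at pH 5.0: compounds (0.7 nM to 77 uM) titrated against 4 nM rice enzyme and 400 uM 4-MU-alpha-glucoside for 20 min at room temperature; NaOH/glycine stop, read ex 365/em 440 nm, Hill-fitted AC50.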

A number with no mark means an inactive call. Results filed as inconclusive are left out. Activity calls are given as the source filed them. Unless noted, the call rests on the fitted dose curve; in most records, active means well fitted curve in the direction sought with a large enough effect; inconclusive means small, poorly fitted or top-dose-only effect, or another doubt; inactive means no such curve, though single readings can be large; an effect the other way counts as inactive or inconclusive. A value given as a limit tells only on which side of the number the result lay.

Chain of Cytochrome P450 3A4 (Homo sapiens) (P08684 whole entry, looked up): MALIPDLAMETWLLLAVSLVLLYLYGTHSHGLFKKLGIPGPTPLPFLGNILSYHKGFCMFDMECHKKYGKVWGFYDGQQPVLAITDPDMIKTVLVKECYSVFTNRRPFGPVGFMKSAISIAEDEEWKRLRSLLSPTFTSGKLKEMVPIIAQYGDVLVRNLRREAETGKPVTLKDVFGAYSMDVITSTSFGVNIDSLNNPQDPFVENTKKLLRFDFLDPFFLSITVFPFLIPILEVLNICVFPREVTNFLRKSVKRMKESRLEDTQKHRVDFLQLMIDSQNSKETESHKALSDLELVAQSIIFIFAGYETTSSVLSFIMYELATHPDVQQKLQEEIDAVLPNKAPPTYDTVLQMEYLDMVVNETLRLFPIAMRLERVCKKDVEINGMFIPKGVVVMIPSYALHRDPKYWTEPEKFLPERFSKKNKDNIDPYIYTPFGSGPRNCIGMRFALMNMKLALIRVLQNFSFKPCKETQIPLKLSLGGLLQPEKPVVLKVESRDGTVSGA
Chain of Pyruvate kinase (Leishmania mexicana) (Q27686 2-499 E452W): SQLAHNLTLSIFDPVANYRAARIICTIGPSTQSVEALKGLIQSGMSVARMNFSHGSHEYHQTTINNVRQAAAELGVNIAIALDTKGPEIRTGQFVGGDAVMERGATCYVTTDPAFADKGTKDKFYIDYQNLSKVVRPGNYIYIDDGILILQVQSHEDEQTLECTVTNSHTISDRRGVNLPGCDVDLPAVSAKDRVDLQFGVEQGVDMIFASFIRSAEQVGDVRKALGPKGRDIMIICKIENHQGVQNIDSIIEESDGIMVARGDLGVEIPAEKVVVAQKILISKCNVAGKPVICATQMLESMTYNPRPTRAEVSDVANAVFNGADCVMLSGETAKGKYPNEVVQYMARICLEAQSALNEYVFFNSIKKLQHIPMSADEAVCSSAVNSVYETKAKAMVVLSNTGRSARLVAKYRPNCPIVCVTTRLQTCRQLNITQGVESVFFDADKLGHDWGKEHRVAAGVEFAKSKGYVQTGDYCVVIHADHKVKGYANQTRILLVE
Chain of Alpha-galactosidase A (Homo sapiens) (P06280 whole entry, looked up): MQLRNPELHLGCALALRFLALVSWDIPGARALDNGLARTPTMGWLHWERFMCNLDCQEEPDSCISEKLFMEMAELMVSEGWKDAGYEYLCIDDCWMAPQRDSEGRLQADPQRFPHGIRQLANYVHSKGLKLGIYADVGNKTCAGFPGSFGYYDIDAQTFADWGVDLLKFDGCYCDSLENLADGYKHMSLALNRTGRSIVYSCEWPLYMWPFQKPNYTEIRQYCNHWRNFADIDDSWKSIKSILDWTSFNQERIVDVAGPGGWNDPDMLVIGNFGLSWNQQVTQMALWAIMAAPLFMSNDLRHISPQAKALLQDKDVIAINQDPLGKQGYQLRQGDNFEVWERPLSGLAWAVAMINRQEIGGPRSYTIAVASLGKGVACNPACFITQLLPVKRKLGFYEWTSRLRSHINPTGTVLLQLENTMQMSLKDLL
Chain of Muscarinic acetylcholine receptor M1 (Rattus norvegicus) (P08482 whole entry, looked up): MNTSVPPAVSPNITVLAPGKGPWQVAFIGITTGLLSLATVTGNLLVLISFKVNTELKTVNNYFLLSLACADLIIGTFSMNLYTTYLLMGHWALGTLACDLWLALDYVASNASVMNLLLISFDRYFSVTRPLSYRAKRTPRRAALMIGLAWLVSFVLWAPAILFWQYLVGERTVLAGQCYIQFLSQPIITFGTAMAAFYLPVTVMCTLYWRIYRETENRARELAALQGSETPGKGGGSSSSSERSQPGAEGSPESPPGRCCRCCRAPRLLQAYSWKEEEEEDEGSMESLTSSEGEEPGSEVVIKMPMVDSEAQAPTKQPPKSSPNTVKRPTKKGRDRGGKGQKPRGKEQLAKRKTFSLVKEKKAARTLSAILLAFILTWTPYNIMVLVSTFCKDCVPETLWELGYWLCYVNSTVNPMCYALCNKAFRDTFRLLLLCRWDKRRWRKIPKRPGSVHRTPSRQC
Chain of DNA dC->dU-editing enzyme APOBEC-3G (Homo sapiens) (Q9HC16 whole entry, looked up): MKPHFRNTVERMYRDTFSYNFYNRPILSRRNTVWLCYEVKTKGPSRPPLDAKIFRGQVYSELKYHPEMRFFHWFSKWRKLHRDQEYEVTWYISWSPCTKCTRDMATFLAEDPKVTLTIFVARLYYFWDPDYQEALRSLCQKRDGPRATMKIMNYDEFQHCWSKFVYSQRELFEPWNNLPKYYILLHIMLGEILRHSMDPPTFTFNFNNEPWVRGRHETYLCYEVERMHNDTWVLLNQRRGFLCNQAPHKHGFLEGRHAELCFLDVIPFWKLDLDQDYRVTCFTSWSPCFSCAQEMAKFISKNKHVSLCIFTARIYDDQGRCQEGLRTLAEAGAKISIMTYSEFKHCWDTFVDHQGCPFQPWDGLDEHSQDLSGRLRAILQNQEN
Chain of Guanine nucleotide-binding protein G(i) subunit alpha-1 (Homo sapiens) (P63096 whole entry, looked up): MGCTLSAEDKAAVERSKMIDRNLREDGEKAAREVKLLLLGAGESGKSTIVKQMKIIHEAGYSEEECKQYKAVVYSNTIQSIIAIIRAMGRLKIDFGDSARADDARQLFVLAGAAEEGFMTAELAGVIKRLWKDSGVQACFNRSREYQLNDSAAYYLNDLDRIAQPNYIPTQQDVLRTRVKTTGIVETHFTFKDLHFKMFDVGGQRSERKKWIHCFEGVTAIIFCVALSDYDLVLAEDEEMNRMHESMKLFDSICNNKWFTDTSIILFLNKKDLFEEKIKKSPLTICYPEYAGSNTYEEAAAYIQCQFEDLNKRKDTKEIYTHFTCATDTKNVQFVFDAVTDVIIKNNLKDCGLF

Regarding `CC(=O)N(O)[C@@H]1c2cc(C#N)ccc2OC(C)(C)[C@H]1O`, the Potency entry in [1], in assay [2] and in assay [3] was “inactive” each time.
For `CC(C)C[C@@H](NC(=O)OCC1c2ccccc2-c2ccccc21)C(=O)O`, the Potency in assay [4] and in assay [5] was greater than 46 µM throughout. Also, the Potency result in [6], in assay [2] and in assay [3] was “inactive” throughout.
Consider `CCOC(=O)C1CSC(Cc2ccc(OCc3ccc([N+](=O)[O-])cc3)cc2)N1` (configuration not stated), for which, in [1], the Potency is 15.8 µM (active). Further, the Potency result in [7], in assay [2] and in [3] was “inactive” throughout.
As for `O=C1C=CC(=O)C2=C1C1c3ccccc3C2c2ccccc21`, in assay [1], the Potency was 39.8 µM (active). Further, the Potency entry in assay [7], in assay [2] and in assay [3] was “inactive” throughout.
`CCCCCCCCCCCCCCCC(=O)O[C@H](CC(=O)O)C[N+](C)(C)C`: the Potency in [4] was greater than 46 µM; in assay [5] it was greater than 46 µM; in assay [11], 5.62 µM (active). The Potency result in assay [8], in [9], in assay [12], in assay [2] and in assay [3] was “inactive” throughout. Also, the compound was called inactive in assay [10], in assay [13] and in assay [14].

The values are drawn from PubChem BioAssay (NCATS).
